Reference: the supplement of paper PMC10338343
± gives the standard deviation.

System: MILI (PIWIL2) piRISC loaded with L1MC piRNA (26 nt)
Assay: pre-steady-state target cleavage rate (min^-1); guide: L1MC piRNA 5'p-UAACUAAAUACUAUGCAAGCUGUAGG; MIWI and MILI are mouse PIWI proteins and EfPiwi is from a freshwater sponge; tags in brackets are library labels; higher = faster piRNA-guided slicing of the target
Details: auxiliary factor: 500 nM mouse GTSF1
How it was run: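 At 33 °C in HEPES–potassium acetate buffer, a transcribed, DNA-blocked target RNA library […] was exposed for 0–8 or 0–960 min to 1 nM active affinity-purified piRISC carrying a single synthetic guide, with or without 500 nM GTSF1 partner protein. Uncleaved targets were sequenced and normalised to depth and to weakly complementary targets. With three trials pooled and k3 capped at 0.0001 min^-1, a burst-and-steady-state fit produced the pre-steady-state cleavage rate.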
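Further: 1 nM active piRISC with 0.1 nM target library at 33 °C single turnover.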

Sequence | pre-steady-state target cleavage rate
UCCUGGAUGAGCUUGGAUAGAAUUUAGUUA | 0.0131 ± 0.0067
UCCUGCUACUCGUUGCAUAGUAUUUUCAAA | 0.0428 ± 0.014
UCCUGGUACAGCUUGCAAAGUAUUUACUUA | 0.0515 ± 0.015
UCCUGCUUGUGCUUGCAUAGUAUUUUCAAA | 0.00521 ± 0.0042
UCCUGGUAGAGCUUGCAUAGUAUUUAGAUA | 0.14 ± 0.025
UCCUGGAUGUCGAUCAUAGUAUUUAGUUA | 0.017 ± 0.006
UCCUGGAUGACCUUGCAUAGUAUUUACUUA | 0.0753 ± 0.027
UCCUGGAACAGCAACCAUAGUAUUUAGAAA | 0.018 ± 0.0072
UCCUGGAACAGCAAGCAUAGUAUUUUCAAA | 0.0642 ± 0.018
UCCUGGAUGUCCAACCAUAGUAUUUAGUUA | 0.00412 ± 0.004
UCCUGGAACAGCUUGCUUAGUAUUUAGAAA | 0.142 ± 0.029
UCCUCCUACAGCUUGCAUAGCUAUUUAGUUA | 0.0126 ± 0.0058
UCCUGGAUGAGCUUGCAAAGUAUUUACAAA | 0.00757 ± 0.0048
UCCUGGAUGUCCUUGCAUACUAUUUACUUA | 0.0119 ± 0.0046
UCCUGGAUCAGCUUGCAUAGAAUUUAGUAA | 0.0373 ± 0.011
UCCUGGAUGUGGUUGCAUAGUAUUUACUUA | 0.00985 ± 0.0096
UCCUGGAACAGCUUGCAAAGUAUUUACUUA | 0.122 ± 0.027

Sequence | pre-steady-state target cleavage rate
UCCUGGAUGUCGUUGCAUAGUAUGUAGUUA | 0.015 ± 0.0074
UCCUGGAUGUCGAAGCAUAGUAUUUCGUUA | 0.00855 ± 0.0046
UCCUGGAACAGCAAGCAUAGUAUUUAGUAA | 0.271 ± 0.025
UCCUGGUACAGCUUGCAAUGUAUUUACAAA | 0.00784 ± 0.0049
UCCUGGAUGAGCUUGCAUAGUAUUAUCUUA | 0.00985 ± 0.0048
UCCUCCUACAGCUUGCAUAGUAUUUUGUAA | 0.092 ± 0.019
UCCUGGAACAGCUUGCAUAGAAUUAAGUUA | 0.051 ± 0.014
UCCUGGAUGUGCUUGCAUAGUAAAUAGUUA | 0.0601 ± 0.012
UCCUGGAUCAGCUUGCUAAGUAUUUAGAAA | 0.0172 ± 0.006
UCCUGGAUGUCCUUGGAUACUAUUUAGUUA | 0.0119 ± 0.0061
UCCUGGAUCAGCUUGCAUACUAUUUACAAA | 0.0104 ± 0.0042
UCCUGGAUGUCGAACGUUGAGUAUUUAGUUA | < 0.0001
UCCUGCUACAGCUUGCAAUGUAUUUACAAA | 0.0477 ± 0.014
UCCUGGAACAGCUAGCAUAGUAUUUUCAAA | 0.0419 ± 0.014
UCCUGGAACAGGUUGCAUAGUAUUUUCAAA | 0.0435 ± 0.012
UCCUGGAUGUCGAAGCAUAGUAUUUACUUA | 0.00488 ± 0.0029
UCCUGGAUGUCGUUGCUUAGUAAUUAGUUA | 0.0131 ± 0.0058

Same assay, conditions: auxiliary factor: none (no GTSF1)

Sequence | pre-steady-state target cleavage rate
UCCUGGAUGUCGAACCAUACUAUUAAGUUA | < 0.0001
UCCUGGAUGUGCUUGCAUACUUUUUAGUUA | 0.0037 ± 0.0027
UCCUGGAUGUCGAACGAUAGUUAAUAGUUA | < 0.0001
UCCUGGAUGUCGAACGAUGAGUAUUUAGUUA | < 0.0001
UCCUGGAUGUCGAACGUAAGUAAUAAGUUA | < 0.0001
UCCUGGAUGUCGAACCAUAGUAUUUAGUGUA | < 0.0001
